Compound activity: PubChem, National Center for Advancing Translational Sciences (NCATS)
FEN1 inhibitor = human FEN1 inhibition. Potency, µM (series often up to 114 µM), usual class: inhibitors. 0.35% of 390,000 active. Recombinant FEN1 flap cleavage, fluorescence, 15 min; note: nearly all actives have a fitted effect of over 65% in size
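Enzyme 10 nM, 15 min RT preincubation with compound; start with substrate 50 nM final; reads at 0 and 15 min; qHTS titration, four-parameter Hill fit.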
POLH inh = inhibitors of human DNA polymerase eta | Q9Y253 | recombinant Pol eta, fluorescent DNA replication assay | Potency, µM (series often up to 114 µM), hits mostly inhibitors | 1.2% of 390,000 active | AID 588591
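Fluorescent replication assay: 50 nM final substrate added after a 15 min room-temperature compound preincubation with 10 nM enzyme. Signal taken at 0 min and again at 10 min.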
Pol beta inh = DNA polymerase beta (human) inhibition | Potency, µM (doses to about 114 µM), most hits filed as inhibitors | Pol beta primer extension/strand displacement, fluorescence kinetic | 1.3% of 340,000 active
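Homogeneous kinetic assay of primer extension and strand displacement by 10 nM Pol beta, preincubated 15 min at room temperature with compound before 50 nM substrate (final) was added. Read at 0 and 10 min; four-parameter Hill fit.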
POLI inh = blocks human DNA polymerase iota activity | Q9UNA4 | Pol iota fluorescent replication assay, 10 min | Potency, µM (highest dose often 115 µM), most hits filed as inhibitors | 1% of 390,000 active
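Pol iota at 10 nM preincubated 15 min with compounds at room temperature; reaction started with fluorescent substrate, 50 nM final. Fluorescence read kinetically at 0 and 10 min; buffer-only wells as negative control.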
Pol kappa inh = blocks human DNA polymerase kappa activity; Q9UBT6; purified Pol kappa, fluorescent DNA synthesis assay, 10 min; Potency, µM (doses to about 107 µM), actives largely listed as inhibitors; 0.53% of 400,000 active; AID 588579
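Pol kappa 10 nM + cpd, 15 min RT; start w/ substrate 50 nM final; fluorescence kinetic read, 0 and 10 min. Neg ctrl: buffer, no enzyme.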
WRN inhibitor = inhibitors of human WRN helicase. Q14191. WRN helicase unwinding, fluorescent forked duplex, kinetic. Potency, µM (doses to about 114 µM), actives largely listed as inhibitors. 0.46% of 360,000 active; note: nearly all actives have a fitted effect of over 55% in size
Target sequence (Q14191 whole entry, looked up): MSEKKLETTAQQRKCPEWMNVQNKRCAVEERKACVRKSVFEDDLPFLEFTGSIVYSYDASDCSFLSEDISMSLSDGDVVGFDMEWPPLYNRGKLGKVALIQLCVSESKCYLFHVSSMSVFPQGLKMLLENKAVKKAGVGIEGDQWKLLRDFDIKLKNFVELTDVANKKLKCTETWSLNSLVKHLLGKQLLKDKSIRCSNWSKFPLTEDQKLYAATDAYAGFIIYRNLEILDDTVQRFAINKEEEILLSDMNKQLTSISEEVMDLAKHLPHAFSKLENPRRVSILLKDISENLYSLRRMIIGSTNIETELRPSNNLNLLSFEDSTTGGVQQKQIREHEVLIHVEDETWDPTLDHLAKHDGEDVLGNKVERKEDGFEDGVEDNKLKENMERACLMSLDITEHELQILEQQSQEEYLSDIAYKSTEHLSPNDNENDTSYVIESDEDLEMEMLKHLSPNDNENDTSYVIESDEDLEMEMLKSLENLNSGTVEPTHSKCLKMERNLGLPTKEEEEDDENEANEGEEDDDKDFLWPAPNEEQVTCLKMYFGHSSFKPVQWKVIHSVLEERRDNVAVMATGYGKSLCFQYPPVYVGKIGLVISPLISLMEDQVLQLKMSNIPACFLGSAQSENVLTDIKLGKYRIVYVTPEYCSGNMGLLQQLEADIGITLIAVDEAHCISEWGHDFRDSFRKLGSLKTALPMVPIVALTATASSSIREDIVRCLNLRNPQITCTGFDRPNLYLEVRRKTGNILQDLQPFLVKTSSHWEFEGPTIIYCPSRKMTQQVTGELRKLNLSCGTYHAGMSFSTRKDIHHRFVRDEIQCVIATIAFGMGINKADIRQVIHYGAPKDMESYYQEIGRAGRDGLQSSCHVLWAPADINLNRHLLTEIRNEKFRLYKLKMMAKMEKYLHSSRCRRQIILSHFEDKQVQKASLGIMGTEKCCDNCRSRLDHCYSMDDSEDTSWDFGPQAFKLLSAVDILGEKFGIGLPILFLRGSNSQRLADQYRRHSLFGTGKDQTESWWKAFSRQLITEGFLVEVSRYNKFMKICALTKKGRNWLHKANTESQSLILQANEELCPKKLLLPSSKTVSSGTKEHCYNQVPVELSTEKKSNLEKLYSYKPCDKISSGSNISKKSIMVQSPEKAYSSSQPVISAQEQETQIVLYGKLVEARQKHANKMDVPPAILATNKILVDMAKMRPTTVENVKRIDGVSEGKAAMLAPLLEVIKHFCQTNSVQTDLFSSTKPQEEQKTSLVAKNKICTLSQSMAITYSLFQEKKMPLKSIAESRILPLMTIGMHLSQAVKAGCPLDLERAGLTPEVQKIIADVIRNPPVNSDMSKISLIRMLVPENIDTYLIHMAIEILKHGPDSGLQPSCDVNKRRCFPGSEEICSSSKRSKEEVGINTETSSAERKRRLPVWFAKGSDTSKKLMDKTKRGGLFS
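Kinetic red-fluorescence monitoring (525/598 nm) tracks WRN helicase activity after 100 nM fluorophore-quencher forked duplex and 2 mM ATP are added to 20 nM enzyme pretreated 15 min at room temperature with compound.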
Numbers stand for hits; 0 = inactive; ? = inconclusive; - = no result shown; ! = repeats disagree; [ ] = another dose, or the depositor's remark. The list is not random: actives were taken first. Their share in the collection is about 2.4%. Calls come from the whole dose curve; as a rule, active = well fitted curve in the direction sought with a large enough effect; inconclusive = small, poorly fitted or top-dose-only effect, or another doubt; inactive = no such curve, though single readings can be large; an effect the other way counts as inactive or inconclusive.

SMILES	FEN1 inhibitor	POLH inh	Pol beta inh	POLI inh	Pol kappa inh	WRN inhibitor
Cc1ccccc1-c1nnnn1C1CCS(=O)(=O)C1 (configuration not stated)	0	0	0	0	0	0
COCCCNC(=O)CCCn1c(=O)c2ccccc2n(CC(=O)Nc2ccc(C)cc2Cl)c1=O	0	0	0	?	0	-
CN(CC(=O)Nc1cccc(F)c1)C(=O)c1ccc(COc2ccccc2)cc1	0	0	-	79µM	0	0[11.6 µM]
COc1ccc(C(C)(C)C)cc1NC(=O)COC(=O)c1ccc([N+](=O)[O-])o1	25µM	0	0	?	0	0
COC(=O)C(C)CCCC(C)CCCC(C)CCCC(C)C (configuration not stated)	-	-	-	-	0	-
CCc1ccc([C@@H]2CC=C(C(=O)O)[C@H](c3ccccc3)N2S(=O)(=O)c2ccc(C)cc2)cc1	0	0	-	0	0	0
CC[C@H](C)[C@H](NC(=O)[C@H](CCC(=O)O)NC(=O)CNC(=O)[C@@H](NC(=O)[C@@H]1CCCN1C(=O)[C@@H](NC(=O)[C@@H]1CCCN1C(=O)[C@@H]1CCCN1C(=O)[C@H](CC(N)=O)NC(=O)[C@H](CC(N)=O)NC(=O)[C@@H](NC(=O)[C@H](CCSC)NC(=O)[C@H](Cc1c[nH]c2ccccc12)NC(=O)CNC(=O)[C@@H](NC(=O)[C@H](CCC(N)=O)NC(=O)[C@@H](N)CCC(=O)O)[C@@H](C)CC)[C@@H](C)O)[C@@H](C)CC)C(C)C)C(=O)O	-	-	-	-	0	-
Oc1ccc(/C=C/c2ccc(/C=C/c3ccc(O)cc3)c(Br)c2)cc1	-	-	-	-	0	-
O=c1oc2ccc(F)cc2c2c1C1O[C@](c3ccsc3)(Cc3c1ccc1ccccc31)O2	-	-	10µM	-	-	-
N#CC(Cc1ccc(O)c(O)c1)C(=O)N1CCc2ccccc21 (configuration not stated)	-	7.9µM	?	?	-	-
N#Cc1c(NC(=O)CSc2ncccn2)oc(-c2ccccc2)c1-c1ccccc1	0	10µM	-	?	?	?
CC(/C=N/n1c(-c2ccco2)n[nH]c1=S)=C\c1ccco1	0	?	28.2µM	?	0	0
Cc1ccc(-c2csc(NC(=O)c3ccc([N+](=O)[O-])o3)n2)cc1	0	79.4µM	0	0	0	0
Oc1ccccc1C=Nc1cccc2ccccc12	0	0	0	0	0	0
O=C(O)C(S)C(S)C(=O)O (configuration not stated)	0	?	-	?	?	0
O=c1c(-c2ccc(F)c(F)c2)nc2cncnc2n1Cc1ccccc1	-	-	-	-	0	-
Cc1cc2oc(C(=O)Nc3ccc(S(=O)(=O)Nc4onc(C)c4C)cc3)cc(=O)c2cc1C	?	79µM	0	?	0	-
Cc1nc2scc(C)n2c(=O)c1S(=O)(=O)Nc1ccc(N2CCN(S(C)(=O)=O)CC2)cc1	0	?	?	50µM	0	0
CC(C)Nc1cc(N2CCN(C3CCCCC3)CC2)c2noc3c2c1C(=O)c1ccccc1-3	0	0	0	0	0	-
COc1cc(/C=C2\SC(=S)N(NS(=O)(=O)c3ccccc3)C2=O)ccc1O	0	?	0	32µM	0	50µM
CCC(C)c1ccc(OCC(=O)Nc2ccc3c(c2)C(=O)NC3=O)cc1 (configuration not stated)	0	0	35µM	0	0	0
Cn1c(=O)c2c(ncn2CC(O)CNc2ccc(Cl)cc2)n(C)c1=O (configuration not stated)	0	0	0	0	0	0
CC(C)(C)c1c(Cl)c(O)c(-c2ccccc2)c(=O)n1-c1ccccc1	0	0	0	1.12µM	0	50.1µM
Cc1ccc(/C=C(\C#N)C(=O)Nc2cccc(Br)c2)o1	0	-	0	0	0	-
Cc1occc1C(=O)NCc1ccc(C(=O)O)o1	0	56.2µM	0	0	0	0
SMILES	FEN1 inhibitor	POLH inh	Pol beta inh	POLI inh	Pol kappa inh	WRN inhibitor
O=c1cc(-c2ccccc2O)oc2ccc3ccccc3c12	-	-	-	-	0[19.4 µM]	-
CCc1ccccc1OCC(=O)Nc1nc(-c2cccnc2)cs1	0	0	0	0	0	0
Cn1cc(/C=C/c2cc[n+](C)cc2)c2cc(Cl)ccc21	50.1µM	0	?	0	0	0
O=C1c2cccc3cccc(c23)C(=O)N1CC1CCN(CC(O)COc2ccc3ccccc3c2)CC1 (configuration not stated)	0	0	0	0	0	0
O=C1CCC[C@@H]2CC(Nc3ccccc3)C[C@@H]3CCN1[C@H]23 (some centres not stated)	0	-	-	0	0	-
C=C1c2cccc(C(F)(F)F)c2O[C@H](C(=O)OCC)[C@@H]1CCCCCC	-	-	-	-	0	-
COc1cc(OC)c([N+](=O)[O-])cc1/C=N/NC(=O)c1ccncc1	0	32µM	0	?	0	0[11.6 µM]
Cc1ccc(NC(=S)/C(C#N)=C2/Nc3ccccc3S2)cc1	-	39.8µM	-	-	-	0
CCc1cc2cc3c(cc2nc1SCC(=O)Nc1nccs1)OCO3	0	0	0	71µM	0	0
COc1ccc(-c2ccc(/C=N/N3C(=O)C4C5C=CC(C6CC56)C4C3=O)o2)c([N+](=O)[O-])c1 (configuration not stated)	0	?	?	0	0	0
CCCn1c(=O)c2ccccc2n2c(SCC(=O)c3ccccc3)nnc12	0	0	0	0	0	0
NS(=O)(=O)c1ccc(CCNC(=O)COc2ccc3c4c(c(=O)oc3c2)CCC4)cc1	0	0	0	0	0	0
O=C1N/C(=C/c2cccn2-c2ccccc2)C(=O)N1Cc1ccccc1F	0	0	0	0	0	?
COC(=O)CSc1nc2c(c(-c3ccco3)c1C#N)CCCC2	0	?	22µM	?	0	0
N#Cc1nc(-c2ccc(OCc3ccc(Cl)cc3)cc2)oc1N1CCCC1	0	-	-	0	0	-
CCSC[C@H](NC(=O)[C@H](C)N)C(=O)N[C@@H](CC(=O)O)C(=O)N[C@H](C(=O)N[C@@H](C)C(=O)N[C@H](C(=O)N[C@@H](CSCC)C(=O)N[C@H](C(=O)N[C@H](C(=O)N[C@@H](Cc1cnc[nH]1)C(=O)N[C@@H](CCCNC(=N)N)C(=O)N[C@@H](CC(C)C)C(=O)N[C@@H](C)C(=O)NCC(=O)N[C@@H](CC(C)C)C(=O)N[C@@H](CC(C)C)C(=O)N[C@@H](CO)C(=O)N[C@@H](CCCNC(=N)N)C(=O)N[C@@H](CO)C(=O)NCC(=O)NCC(=O)N[C@H](C(=O)N[C@H](C(=O)N[C@@H](CCCCN)C(=O)N[C@@H](CC(N)=O)C(=O)N[C@@H](CC(N)=O)C(=O)N[C@@H](Cc1ccccc1)C(=O)N[C@H](C(=O)N1CCC[C@H]1C(=O)N[C@H](C(=O)N[C@@H](CC(N)=O)C(=O)N[C@H](C(=O)NCC(=O)N[C@@H](CO)C(=O)N[C@@H](CCCCN)C(=O)N[C@@H](C)C(=O)N[C@@H](Cc1ccccc1)C(N)=O)C(C)C)[C@@H](C)O)C(C)C)C(C)C)C(C)C)[C@@H](C)O)C(C)C)[C@@H](C)O)[C@@H](C)O	-	-	-	-	0	-
Nc1nc(Nc2ccccc2)nc(NC2CCCCC2)c1[N+](=O)[O-]	0	0	0	0	0	79.4µM
CN(C)c1ccc(/C=c2\[nH]c(=O)/c(=C\c3ccc(N(C)C)cc3)[nH]c2=O)cc1	0	-	-	?	0	-
CCOCCCNC(=O)c1ccc(CS(=O)(=O)Cc2ccccc2F)o1	0	?	0	0	89µM	0
COc1ccc(-c2ccc(C(c3c(C)[nH][nH]c3=O)c3c(C)[nH][nH]c3=O)o2)c([N+](=O)[O-])c1	0	0	?	11.2µM	0	0
COc1cc(-c2ccc(N=Nc3ccc4c(S(=O)(=O)O)cc(S(=O)(=O)O)c(N)c4c3O)c(OC)c2)ccc1N=Nc1ccc2c(S(=O)(=O)O)cc(S(=O)(=O)O)c(N)c2c1O	-	-	-	-	0.251µM	-
COC/C=C/C1=CC2=CC(=O)C(C)(OC(=O)c3cnc4ccccc4n3)C(=O)C2=CN1c1ccc(OC)cc1 (configuration not stated)	0	?	-	?	0	0
CN(C)S(=O)(=O)N(CC(=O)N(Cc1ccccc1)Cc1ccccc1)c1ccccc1	0	?	22.4µM	?	?	0
C[C@H](O)CN(C)C	-	-	-	-	0[19.4 µM]	-
Cn1c2ccccc2c(=O)c2c(=O)n(C3CCCCC3)c(-c3ccco3)nc21	0	0	0	0	0	0
SMILES	FEN1 inhibitor	POLH inh	Pol beta inh	POLI inh	Pol kappa inh	WRN inhibitor
Cc1cn2c(=O)cc(COC(=O)c3ccccc3F)nc2s1	0	0	0	0	0	-
CN(C)S(=O)(=O)N(CC(=O)NCCSCc1ccccc1)c1ccccc1	0	?	35.5µM	?	?	0[11.6 µM]
N#Cc1c(NC(=O)c2ccccc2Cl)n(Cc2ccccc2)c2nc3ccccc3nc12	?	35µM	71µM	20µM	0	?
CC1=NNC(=O)/C1=C\c1cn(-c2ccccc2)nc1-c1ccc(F)cc1	0	0	0	25µM	0	0
COc1ccc(C2=C(C)C(N3CCC(C(=O)Nc4ccccc4F)CC3)=NS2(=O)=O)cc1	0	-	22µM	?	0	-
CCOc1ccc(OCCC(=O)NNC(=O)c2nn(C)c(=O)c3ccccc23)cc1	0	?	35.5µM	?	0	0[11.6 µM]
N#C/C(=C\c1ccco1)c1nc2ccccc2s1	0	0	0	0	0	0
